{"source": "the supplement of paper PMC8975748", "note": "Structures can show the parent of a compound that is named as a salt."}
{"test_system": "Saccharomyces cerevisiae BY4741 SeMeCo community", "experiment": "z-score of subpopulation abundance vs DMSO median, subpopulation auxotrophic for LUM; higher = larger share of this subpopulation than in DMSO controls", "conditions": "10 µM; 24 h; SM minimal medium; subpopulation (auxotrophy): LUM", "how_it_was_run": "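A Saccharomyces cerevisiae BY4741 community carried four plasmids, each restoring one auxotrophy and encoding a distinct fluorescent protein. It was pre-grown overnight to OD600 1.0, diluted to 0.3, and 70 µl was added to 384-well plates acoustically predosed with library drugs (10 µM final), then grown 24 h in minimal SM medium. Cells were paraformaldehyde-fixed and imaged by automated confocal microscopy, with single-auxotroph fluorescent strains setting thresholds and autofluorescence correction. Each subpopulation's abundance was scored as a z-score against the vehicle-well median.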"}
{"smiles": "CC(C)Cc1ccc(C(C)C(=O)O)cc1", "note": "(centres undefined) [Ibuprofen]", "z-score of subpopulation abundance": -2.23}
{"smiles": "Fc1ccc(C(c2ccc(F)cc2)N2CCN(C/C=C/c3ccccc3)CC2)cc1", "note": "[Flunarizine 2HCl]", "z-score of subpopulation abundance": 1.42}
{"smiles": "CCCCOc1ccc(CC(=O)NO)cc1", "note": "[Bufexamac]", "z-score of subpopulation abundance": -0.9}
{"smiles": "CCC(=O)NS(=O)(=O)c1ccc(-c2c(-c3ccccc3)noc2C)cc1", "note": "[Parecoxib Sodium]", "z-score of subpopulation abundance": 1.18}
{"smiles": "CN(CCN1CCC(OC(=O)Nc2ccccc2-c2ccccc2)CC1)C(=O)c1ccc(CN2CCC(C(N)=O)CC2)cc1", "note": "[Revefenacin]", "z-score of subpopulation abundance": 0.17}
{"smiles": "Cc1nnc(NS(=O)(=O)c2ccc(N)cc2)s1", "note": "[Sulfamethizole]", "z-score of subpopulation abundance": -0.52}
{"smiles": "CC1=CC[C@@](O)(C(C)C)CC1", "note": "[Terpinen-4-ol]", "z-score of subpopulation abundance": 0.2}
{"smiles": "CS(=O)(=O)c1ccc([C@@H](O)[C@@H](CF)NC(=O)C(Cl)Cl)cc1", "note": "[Florfenicol]", "z-score of subpopulation abundance": -0.3}
{"smiles": "CC(=O)OCC(COC(C)=O)OC(C)=O", "note": "[Triacetin]", "z-score of subpopulation abundance": 0.32}
{"smiles": "COc1ccc(Cl)cc1C(=O)NCCc1ccc(S(=O)(=O)NC(=O)NC2CCCCC2)cc1", "note": "[Glyburide (Glibenclamide)]", "z-score of subpopulation abundance": 1.11}
{"smiles": "O=C(Nc1c(Cl)cncc1Cl)c1ccc(OC(F)F)c(OCC2CC2)c1", "note": "[Roflumilast]", "z-score of subpopulation abundance": -0.56}
{"smiles": "CCN(CC)CCOc1ccc2c(c1)C(=O)c1cc(OCCN(CC)CC)ccc1-2", "note": "[Tilorone dihydrochloride]", "z-score of subpopulation abundance": -0.39}
{"smiles": "CN(C)[C@@H](CCOc1cccc2ccccc12)c1ccccc1", "note": "[Dapoxetine HCl]", "z-score of subpopulation abundance": 0.92}
{"smiles": "CN(C)CCC=C1c2ccccc2C(C)(C)c2ccccc21", "note": "[Melitracen hydrochloride]", "z-score of subpopulation abundance": -0.83}
